The structures appear in SMILES notation. Values joined by “and” are separate entries in the source; they are usually repeats but may differ in a detail not shown here. Equal entries are not always repeated. Records with an inconclusive call do not appear. Unmarked numbers belong to inactive results. Active and inactive are the calls of the source. The call rests on the fitted dose curve; in most records, active means well fitted curve in the direction sought with a large enough effect; inconclusive means small, poorly fitted or top-dose-only effect, or another doubt; inactive means no such curve, though single readings can be large; an effect the other way counts as inactive or inconclusive.

The values that follow come from PubChem BioAssay (NCATS).

The target in test [1] is Cytochrome P450 3A7 (Homo sapiens) (UniProt P24462). The test can be described thus: Cytochrome P450 family 3 subfamily A member 7 (CYP3A7) small molecule antagonists: luciferase biochemical qHTS assay (AID 1963596). Further: on the % scale 0 is the no-effect control and ±100 the full control effect; nearly all actives have a fitted effect of over 40% in size. Put shortly: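 P450-Glo luminescent assay: CYP3A7 enzyme converts a proluciferin substrate to luciferin, detected by luciferase reagent; light proportional to activity. Compounds in DMSO preincubated 10 min with enzyme-substrate mix at room temperature, then NADPH regeneration added for 1 h.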
Chain of Cytochrome P450 3A7 (Homo sapiens) (P24462 whole entry, looked up): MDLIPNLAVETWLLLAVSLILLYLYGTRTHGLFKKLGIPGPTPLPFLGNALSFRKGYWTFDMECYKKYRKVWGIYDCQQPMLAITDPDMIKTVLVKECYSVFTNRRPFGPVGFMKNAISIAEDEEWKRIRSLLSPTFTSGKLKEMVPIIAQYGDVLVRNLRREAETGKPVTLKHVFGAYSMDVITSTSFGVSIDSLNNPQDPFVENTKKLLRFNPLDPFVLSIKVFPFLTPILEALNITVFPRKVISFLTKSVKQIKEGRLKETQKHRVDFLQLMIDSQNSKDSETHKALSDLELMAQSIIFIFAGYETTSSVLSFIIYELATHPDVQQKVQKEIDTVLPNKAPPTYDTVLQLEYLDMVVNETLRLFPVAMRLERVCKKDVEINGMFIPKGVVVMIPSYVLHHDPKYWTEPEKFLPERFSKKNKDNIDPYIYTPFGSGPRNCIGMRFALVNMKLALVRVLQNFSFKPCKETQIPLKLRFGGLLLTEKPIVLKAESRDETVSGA
A general note: Quantitative high-throughput screening tests each substance at several concentrations.

Test [2] can be described thus: Viability qHTS for spleen associated tyrosine kinase inhibitor (SYKi) naive MV4-11 cells (AID 1963823). Further: nearly all actives have a fitted effect of over 40% in size. Further: potency means the concentration at half of the fitted maximal effect. Put shortly: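 Compounds were dispensed acoustically onto plates, MV4-11 cells (SYKi-naive) added at 500 per well, and plates incubated 72 hr at 37 C. CellTiter-Glo was added and luminescence measured after 10 min.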
Test [3] is described as follows: Viability qHTS for spleen associated tyrosine kinase inhibitor (SYKi) drug resistant MV4-11 cells (AID 1963824). Further: nearly all actives have a fitted effect of over 35% in size. Further: potency means the concentration at half of the fitted maximal effect. Put shortly: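 SYK inhibitor-resistant MV4-11 AML cells, 500 per well, added to predispensed compounds and incubated 72 hr at 37 C, 5% CO2. Viability measured by CellTiter-Glo luminescence after 10 min at room temperature.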
The nature of test [4]: Cellular viability qHTS for adrenocortical cancer (ACC) cell line SW-13 (AID 1963989). Further: nearly all actives have a fitted effect of over 65% in size. Further: potency means the concentration at half of the fitted maximal effect.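 On activity (max response): cells grown in serum-free medium with ITS supplement; on the % scale 0 is the no-effect control and ±100 the full control effect.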 Particulars: SW-13 ACC cells viability, CellTiter-Glo, 48 h; activity (max response): hits give low values. In outline:
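Compound titrations (up to 46 uM final, in DMSO) were applied to SW-13 cells for 48 h at 37C/5% CO2. Reading used CellTiter-Glo after 20 min at room temperature; fitted curves yielded IC50 and efficacy.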

Test [5] is described as follows: Cellular viability qHTS for adrenocortical cancer (ACC) cell line NCI-H295R (AID 1963990). Further: nearly all actives have a fitted effect of over 60% in size. Further: potency means the concentration at half of the fitted maximal effect.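 On activity change, negative = viability loss: 0% = DMSO only wells and -100% = full killing with cytotoxic reference compound.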 Put shortly: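 Readout: CellTiter-Glo luminescence, 20 min RT. Exposure: 48 h, 37C/5% CO2. Cells: NCI-H295R, ITS-DMEM serum-free. Range: up to 46 uM. Analysis: 4PL fit, IC50 plus efficacy.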

On to `NCC1CCC(C(=O)Oc2ccc(CCC(=O)O)cc2)CC1` (stereo not drawn), for which the Potency result in test [1], in test [2], in test [3] and in test [5] was “inactive” in each case. For the same molecule, the activity (max response) in test [4] was 3.63%.

For the molecule `CCCc1ncc(C(=O)O)s1`, the Potency entry in test [1], in test [2] and in test [3] was “inactive” throughout. Also, the activity (max response) in test [4] is 8.93%.

For the molecule `COc1cccc(OC)c1C(=O)N[C@@H]1C(=O)N2[C@@H]1SC(C)(C)[C@@H]2C(=O)O`, the Potency entry in test [1], in test [2] and in test [3] was “inactive” each time. Moreover, in test [4], the activity (max response) was 11.1%.

On to `O=S(=O)(O)NC1CCCCC1`, for which the Potency entry in test [1], in test [2], in test [3] and in test [5] was “inactive” each time. Also, in test [4], the activity (max response) is 6.85%.

For the molecule `C[C@@H]1CCNC(=O)c2cc3ccc(C(=O)Nc4nc5ccccc5n4CCCN(C)C)cc3n21`, the Potency entry in test [1] was “inactive”. Moreover, the Potency in test [2] was 662 nM (active); in test [3], 820 nM (active); in test [4], 25.1 µM (active).

On to `COc1cc2c(cc1OC(C)C)[C@H](c1ccc(Cl)cc1)N(c1ccc(N(C)CC3CCC(N4CCN(C)C(=O)C4)CC3)cc1)C(=O)C2` (stereo partly drawn), for which the Potency result in test [1] is “inactive”. The Potency in test [2] was 11800 nM (active); in test [3], 9.2 µM (active) and 8.33 µM (active); in test [4] it was 25.1 µM (active).

As to `CCCC(O)C(CC)CO` (stereo not drawn), the Potency entry in test [1], in test [2] and in test [3] was “inactive” throughout. In test [4], the activity (max response) was 8.36%.

In the case of `CCOC(=O)[C@H](CCc1ccccc1)N[C@@H](C)C(=O)N1CCC[C@H]1C(=O)O`, the Potency entry in test [1], in test [2], in test [3] and in test [5] was “inactive” throughout. Also, the activity (max response) in test [4] is 11.5% and -12%.

Take `C=CCn1c(=O)n([C@@H]2O[C@H](CO)[C@@H](O)[C@H]2O)c2nc(N)[nH]c(=O)c21`: the Potency entry in test [1], in test [2], in test [3] and in test [5] was “inactive” in each case. In addition, in test [4], the activity (max response) was 10.8%.

In the case of `CCC1(c2ccccc2)C(=O)NCNC1=O`, the Potency entry in test [1], in test [2] and in test [3] was “inactive” each time. Besides, the activity (max response) in test [4] was 8.13% and -10.5%.

Regarding `C[C@@H](O)[C@H]1C(=O)N2C(C(=O)O)=C([C@H]3CCCO3)S[C@H]12`, the Potency entry in test [1], in test [2], in test [3] and in test [5] was “inactive” in each case. Also, in test [4], the activity (max response) was 12.4%.

Take `COc1ccc(O)cc1`: the Potency result in test [1], in test [2] and in test [3] was “inactive” each time. Also, the activity (max response) in test [4] was -1.22%.

`CCOc1ccc(NC(C)=O)cc1`: the Potency result in test [1], in test [2] and in test [3] was “inactive” in each case. The activity (max response) in test [4] is -8.62%.

For the molecule `NC(=O)C1(N2CCCCC2)CCN(CCCC(=O)c2ccc(F)cc2)CC1`, the Potency result in test [1], in test [2], in test [3] and in test [5] was “inactive” each time. Also, the activity (max response) in test [4] is 1.85%.

Turning to `[Cl][In]([Cl])[Cl]`, the Potency result in test [1], in test [2] and in test [3] was “inactive” throughout. Besides, in test [4], the Potency was 35.5 µM (active).

Regarding `NS(=O)(=O)c1cc(C2(O)NC(=O)c3ccccc32)ccc1Cl` (stereo not drawn), the Potency entry in test [1], in test [2] and in test [3] was “inactive” throughout. In test [4], the activity (max response) is 17.7%.

As for `COc1cc(N2CCC(N3CCN(C)CC3)CC2)ccc1Nc1ncnc(Nc2ccccc2S(=O)(=O)C(C)C)n1`, the Potency entry in test [1] was “inactive”. Also, the Potency is 1.16 µM (active) and 1.32 µM (active) in test [2]; 2.06 µM (active) and 2.63 µM (active) in test [3]; 11.2 µM (active) in test [4]; 8.91 µM (active) in test [5].

For `Oc1ccccc1-c1nnco1`, the Potency entry in test [1], in test [2], in test [3] and in test [5] was “inactive” in each case. Moreover, in test [4], the activity (max response) was 12.7%.

As for `CC1(C)CO[C@@H](CC(=O)O)CN1`, the Potency result in test [1], in test [2] and in test [3] was “inactive” throughout. Besides, the activity (max response) in test [4] was 8.37%.

Consider `CC(=O)NCCCCCC(=O)O`, for which the Potency entry in test [1], in test [2] and in test [3] was “inactive” in each case. Moreover, the activity (max response) in test [4] was -2.94%.

In the case of `C#CCN(C)Cc1ccccc1`, the Potency entry in test [1], in test [2], in test [3] and in test [5] was “inactive” in each case. Besides, the activity (max response) in test [4] was 11.7%.

Regarding `CCCN1CCN(c2ccc(C(=O)NC3(C(=O)NCC#N)CCCCC3)cc2)CC1`, the Potency entry in test [1], in test [2], in test [3] and in test [5] was “inactive” throughout. The activity (max response) in test [4] was -11.1%.

As for `O=C(O)Cc1cccc(-c2cc(CCCCCCc3ccc(O[C@H]4O[C@H](CO)[C@@H](O)[C@H](O)[C@@H]4O)c(-c4cccc(CC(=O)O)c4)c3)ccc2O[C@H]2O[C@H](CO)[C@@H](O)[C@H](O)[C@@H]2O)c1`, the activity change, negative = inhibition in test [1] was -19.9% [at 0.91 µM]. Also, the viability (% of control) in test [2] was 99.5% [at 0.588 µM]. For the same molecule, the viability, % of control in test [3] is 113% [at 0.588 µM]. For the same molecule, in test [4], the activity (max response) is 8.49%. The activity change, negative = viability loss in test [5] was -4.2% [at 0.587 µM].

On to `O=C(O)c1ccccc1S`, for which the Potency result in test [1], in test [2], in test [3] and in test [5] was “inactive” each time. The activity (max response) in test [4] was 5.53%.

In the case of `CCOC(=O)C(=O)CCCCCCl`, the Potency entry in test [1], in test [2], in test [3] and in test [5] was “inactive” throughout. Besides, in test [4], the activity (max response) was 1.38%.

For the molecule `CC(C)c1c2cc(-c3ccnc(NC4CCC(NC5CCOCC5)CC4)n3)ccc2nn1C` (stereo not drawn), in test [1], the Potency result is “inactive”. In addition, the Potency is 130 nM (active) and 105 nM (active) in test [2]; 116 nM (active) and 83.3 nM (active) in test [3]; 0.282 µM (active) in test [4]; 0.447 µM (active) in test [5].

For `C[N+]1(C)CCCC(OC(=O)C(O)(c2ccccc2)c2ccccc2)C1` (stereo not drawn), the Potency entry in test [1], in test [2], in test [3] and in test [5] was “inactive” in each case. In test [4], the activity (max response) is -0.325%.

As for `CC(=O)OC[C@H]1O[C@@H](n2ncc(=O)[nH]c2=O)[C@H](OC(C)=O)[C@@H]1OC(C)=O`, the Potency result in test [1], in test [2], in test [3] and in test [5] was “inactive” each time. Moreover, the activity (max response) in test [4] is -6.84%.

`CC(=O)CCCCn1c(=O)c2c(ncn2C)n(C)c1=O`: the Potency entry in test [1], in test [2], in test [3] and in test [5] was “inactive” in each case. For the same molecule, in test [4], the activity (max response) was 7.09%.

Turning to `CCn1cc(C(=O)O)c(=O)c2cnc(N3CCCC3)nc21`, the activity change, negative = inhibition in test [1] was 25.3% [at 11.5 µM]. Further, the viability (% of control) in test [2] is 74.1% [at 9.25 µM]. In addition, the viability, % of control in test [3] is 103% [at 9.25 µM]. Besides, the activity (max response) in test [4] was -7.72%. In addition, the activity change, negative = viability loss in test [5] is -14.1% [at 9.17 µM].
